Counter-ions that a name gives are not always drawn.
Key:
Settings in all cases: treatment time: 24 h
A549-ACTB-RAB5A [1] = experiment: lowest phenotypically active concentration; higher = less potent
Outline: (§1)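 Cells from fifteen gene-edited reporter lines (A549, HepG2 and WPMY1) were treated for 24 h at 0.3, 1, 3 or 9 µM and imaged live, four wells per condition. Features were normalised per well to solvent control wells. A condition deviated if ≥3 of 4 wells passed the 95th percentile of control Euclidean distances and was reproducible if its median replicate Pearson correlation beat the 95th percentile of non-replicates; phenotypic activity needed both.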

A549-GM130-SQSTM1 [2] = experiment: as above
Outline: as §1

HepG2-ACTB-RAB5A [3] = experiment: as above
Outline: as §1

A549-ACTB-RAB5A [4] = experiment: phenotypically active (imaging signature differs from DMSO and reproducible) at any of 0.3-9 uM (binary (1 = active, 0 = inactive)); higher = active
Outline: as §1

A549-CANX-COX4 = experiment: as above
Outline: as §1

A549-GM130-SQSTM1 [5] = experiment: as above
Outline: as §1

A549-TP53BP1-CLTA = experiment: as above
Outline: as §1

A549-TUBA1B-RELA [6] = experiment: as above
Outline: as §1

HepG2-ACTB-RAB5A [7] = experiment: as above
Outline: as §1

HepG2-CANX-COX4 = experiment: as above
Outline: as §1

HepG2-GM130-SQSTM1 = experiment: as above
Outline: as §1

HepG2-TP53BP1-CLTA [8] = experiment: as above
Outline: as §1

HepG2-TUBA1B-RELA = experiment: as above
Outline: as §1

WPMY1-ACTB-RAB5A = experiment: as above
Outline: as §1

WPMY1-CANX-COX4 = experiment: as above
Outline: as §1

WPMY1-GM130-SQSTM1 = experiment: as above
Outline: as §1

WPMY1-TP53BP1-CLTA = experiment: as above
Outline: as §1

WPMY1-TUBA1B-RELA = experiment: as above
Outline: as §1

A549-TUBA1B-RELA [9] = experiment: lowest phenotypically active concentration; higher = less potent
Outline: as §1

HepG2-TP53BP1-CLTA [10] = experiment: as above
Outline: as §1

Compound | lowest phenotypically active concentration (A549-ACTB-RAB5A [1]) [µM] | lowest phenotypically active concentration (A549-GM130-SQSTM1 [2]) [µM] | lowest phenotypically active concentration (HepG2-ACTB-RAB5A [3]) [µM] | phenotypically active (A549-ACTB-RAB5A [4]) | phenotypically active (A549-CANX-COX4) | phenotypically active (A549-GM130-SQSTM1 [5]) | phenotypically active (A549-TP53BP1-CLTA) | phenotypically active (A549-TUBA1B-RELA [6]) | phenotypically active (HepG2-ACTB-RAB5A [7]) | phenotypically active (HepG2-CANX-COX4) | phenotypically active (HepG2-GM130-SQSTM1) | phenotypically active (HepG2-TP53BP1-CLTA [8]) | phenotypically active (HepG2-TUBA1B-RELA) | phenotypically active (WPMY1-ACTB-RAB5A) | phenotypically active (WPMY1-CANX-COX4) | phenotypically active (WPMY1-GM130-SQSTM1) | phenotypically active (WPMY1-TP53BP1-CLTA) | phenotypically active (WPMY1-TUBA1B-RELA) | lowest phenotypically active concentration (A549-TUBA1B-RELA [9]) [µM] | lowest phenotypically active concentration (HepG2-TP53BP1-CLTA [10]) [µM]
NS(=O)(=O)c1nn2cc(-c3ccccc3)nc2s1 | 9 | 9 | 9 | 1 (active) | 0 (inactive) | 1 (active) | 1 (active) | 0 (inactive) | 1 (active) | 1 (active) | 1 (active) | 0 (inactive) | 1 (active) | 1 (active) | 0 (inactive) | 1 (active) | 1 (active) | 1 (active) | – | –
COc1ccccc1OCCNCC(O)COc1cccc2[nH]c3ccccc3c12 (stereo not drawn) [Carvedilol] | 9 | 9 | 9 | 1 (active) | 0 (inactive) | 1 (active) | 1 (active) | 1 (active) | 1 (active) | 1 (active) | 1 (active) | 1 (active) | 1 (active) | 1 (active) | 1 (active) | 1 (active) | 1 (active) | 1 (active) | 9 | 9
COc1ccc(CCNCc2ccc(OCc3ccc(Cl)nc3)c(OC)c2)cc1OC [SBE 13 hydrochloride] | 3 | 9 | 9 | 1 (active) | 0 (inactive) | 1 (active) | 1 (active) | 1 (active) | 1 (active) | 0 (inactive) | 0 (inactive) | 1 (active) | 1 (active) | 1 (active) | 1 (active) | 1 (active) | 1 (active) | 1 (active) | 3 | 9
CC(C)COCC(CN(Cc1ccccc1)c1ccccc1)N1CCCC1 (stereo not drawn) [bepridil] | 9 | 9 | 9 | 1 (active) | 0 (inactive) | 1 (active) | 1 (active) | 1 (active) | 1 (active) | 1 (active) | 1 (active) | 1 (active) | 1 (active) | 0 (inactive) | 1 (active) | 1 (active) | 1 (active) | 0 (inactive) | 9 | 9
CCCS(=O)(=O)Nc1ccc(F)c(C(=O)c2c[nH]c3ncc(Cl)cc23)c1F | 3 | 9 | 3 | 1 (active) | 0 (inactive) | 1 (active) | 1 (active) | 1 (active) | 1 (active) | 1 (active) | 1 (active) | 1 (active) | 1 (active) | 0 (inactive) | 0 (inactive) | 1 (active) | 0 (inactive) | 0 (inactive) | 9 | 1
